This passage reports INHIBITION results from ChEMBL document CHEMBL4513216, “Probing the Open Global Health Chemical Diversity Library for Multistage-Active Starting Points for Next-Generation Antimalarials” (ACS Infect Dis, 2020).

The campaign covered roughly 65,000 compounds. About 2,100 (3.2%) showed an effect of 50% or more. The median lay at about -52%. For the sample, strong results were picked, then their nearest neighbours and some compounds at random.

The test system of this assay is Plasmodium falciparum. Nature of the assay: Screen against P. falciparum Asexual Blood Stage (ABS), at 5uM. Format: functional, Dd2. To be noted: tested at 5 uM.
Consider `Cc1cnn(CCNCc2csc(-c3ccsc3)n2)c1`, for which the INHIBITION is 72.3%.

Regarding `CN(C)C(=O)CN1CCCC2(CCN(c3ccc(C#N)cn3)C2)C1` (centres undefined), the INHIBITION is given as -51.1%.

Consider `COc1ccc(C(=O)C2CCCN(Cc3cc(C)n[nH]3)C2)c(OC)c1` (centres undefined), for which the INHIBITION was -4.88%.

Regarding `COCCN1CCCC2(CCC(=O)N2Cc2cccnc2)C1` (centres undefined), the INHIBITION is listed as -66.3%.

Turning to `O=C(COc1cccc(F)c1)N1C[C@@H](O)[C@H](N2CCOCC2)C1`, the INHIBITION worked out at -17.5%.

For the compound `CNc1cc(C2CCCNC2)nc(C)n1` (centres undefined), the INHIBITION is given as -80.8%.

In the case of `CC(C)N(C)Cc1cncc2c1CCN(Cc1cccs1)C2`, the INHIBITION is listed as 1.43%.

`COc1cc(C2c3c(n[nH]c3C)N=C3COC(=O)C32)cc(Br)c1O` (centres undefined): the INHIBITION is listed as 91%.

In the case of `c1cc(-c2n[nH]cc2-c2ccnc(N3CCCCCC3)n2)ccn1`, the INHIBITION came out at 78%.

`c1cc(CN2CC[C@H]3C[C@H](c4nc(C5CC5)cs4)O[C@@H]3C2)ccn1`: the INHIBITION is -49.9%.

`Cc1nc(C2(NCC(=O)NCc3cccs3)CCCCC2)no1`: the INHIBITION is -130%.

With `CC1(C)C(C(=O)NCCC2CN(Cc3c[nH]cn3)CCO2)C1(C)C` (centres undefined), the INHIBITION is -64.7%.

Regarding `c1ccc(CN2C[C@@H]3COC[C@]3(COCc3ccncc3)C2)nc1`, the INHIBITION amounted to -47.9%.

With `CC(=O)N1C[C@H]2CCCC(N3CCN(c4ncccn4)CC3)[C@H]2C1` (some centres undefined), the INHIBITION is -104%.

Take `Clc1ccc(C2(CNC3=NCCN3)CCCCC2)cc1`: the INHIBITION came to 90.2%.

Turning to `COCC1CC2(CCN(CC3CC3)CC2)CN1Cc1ccccn1` (centres undefined), the INHIBITION is given as 42.4%.

As to `CSC(C)CCN1CCC(n2cc(C3CCCCC3)nn2)CC1` (centres undefined), the INHIBITION came to 78.4%.

`COC[C@H]1CC[C@@H]2[C@@H](CCN2Cc2ccco2)O1`: the INHIBITION is on record as -128%.

In the case of `c1ccc(CN2CC[C@@H]3[C@@H](CO[C@@H]3CNc3ncccn3)C2)nc1`, the INHIBITION is recorded as -169%.

Regarding `O=C1CO[C@@H]2CN(Cc3ccncc3)C[C@H]2N1Cc1ccncc1`, the INHIBITION is -52.2%.

Consider `c1ccc(CN2C[C@@H]3CCCO[C@@H]3[C@H](Nc3ccccn3)C2)nc1`, for which the INHIBITION turned out to be 18.5%.

For the compound `Cc1cc(Cc2cccc(C(F)(F)F)c2)cc(C2CCCNC2)n1` (centres undefined), the INHIBITION was 93.9%.

Consider `Clc1cccc(N[C@H]2CCCN[C@H]2Cc2ccccc2)c1`, for which the INHIBITION worked out at 92.8%.

Consider `CCN1CCCC12CCN(Cc1cccnc1OC)CC2`, for which the INHIBITION is recorded as -69.1%.

Take `CC(C)(N)C(=O)N1CCCC1c1cncc(Oc2ccccc2)n1` (centres undefined): the INHIBITION is reported as 78.6%.

In the case of `Cc1nnsc1CN1C[C@@H]2CC[C@H]1CN(Cc1ccccn1)C2`, the INHIBITION is listed as -2.06%.

On to `O=C(c1cccc(F)c1)N1C[C@H]2CN(Cc3ccccn3)C[C@H]2C1`, for which the INHIBITION came to 0.82%.

With `Cc1nc(N(C)C)nc2c1COCC21CCN(CC2CC2)C1` (centres undefined), the INHIBITION amounted to 50.3%.

Take `CCN1CCN(c2cncc(Cl)n2)CC1`: the INHIBITION was -13.6%.

On to `Cc1cc(O)nc(C2CCCNC2)n1` (centres undefined), for which the INHIBITION was -1.25%.

Take `O=S1(=O)C[C@@H]2[C@H](C1)N(Cc1ncc[nH]1)CCN2Cc1cccnc1`: the INHIBITION was -89.75%.

Consider `O=C1CC2(CCN(Cc3ccncc3)C2)CN1c1cccc(F)c1` (centres undefined), for which the INHIBITION came to -17.3%.

`COc1ccc2c(c1)c(C(=O)Nc1nnn[nH]1)cn2C`: the INHIBITION is 10.8%.

As for `Cc1nc(CN(C)C)cc(N2CCCC(COc3ccc(F)cc3)C2)n1` (centres undefined), the INHIBITION is given as 86.4%.

For the compound `CC(Nc1ncnc2c1CCNC2)c1ccc2c(c1)CCCC2` (centres undefined), the INHIBITION is 71.2%.

For `Cc1nc(N2C[C@H]3CNC[C@H]3C2)c2sccc2n1`, the INHIBITION is given as -54.7%.

Take `COc1cc(C(=O)NCC2(N(C)C)CCN(C)CC2)c2ccccc2n1`: the INHIBITION is on record as 73.6%.

Consider `CC(C)c1nc(C2CCCNC2)no1` (centres undefined), for which the INHIBITION is -62.1%.

On to `CC(=O)N1CCC2(CC1)NC(=O)[C@H]1CN(Cc3cccnc3)C[C@H]12`, for which the INHIBITION is reported as -6.03%.

For the compound `CCN1CCc2c(cccc2NC(=O)N(C)C2CCSC2)C1` (centres undefined), the INHIBITION came out at -40.2%.

As to `Cc1cc(CN2CC[C@H]3C(=O)N(c4ccsc4)CCO[C@H]3C2)no1`, the INHIBITION is reported as -34.2%.

For `c1cnc(NC[C@@H]2CCC[C@@H]3CN(Cc4cc[nH]n4)C[C@@H]32)nc1`, the INHIBITION is -16.9%.

For the compound `CC(Cc1ccccn1)N(C)Cc1ccc2c(c1)CCO2` (centres undefined), the INHIBITION was 8.31%.

With `Cc1cccc(CN2CCC(Cc3ccccc3F)CC2)n1`, the INHIBITION is given as 94%.

Consider `Cc1cccc(CN2CCCCC23CCNC3)n1` (centres undefined), for which the INHIBITION is recorded as 25.4%.

For `COCCN1CCC2(COCc3cnc(N(C)C)nc32)C1` (centres undefined), the INHIBITION worked out at -35.3%.

Consider `c1ccc(CN2C[C@H]3CCC[C@@]3(COCC3CCOCC3)C2)nc1`, for which the INHIBITION stood at -45.1%.

With `N#Cc1ccc(N2CCC(OC3CCOCC3)CC2)cc1Cl`, the INHIBITION is -184%.

`O=C(Cc1ccccn1)N1CCN2C[C@H](Oc3cncnc3)C[C@H]2C1`: the INHIBITION was -1.9%.
